# The list is not random: actives were taken first. Their share in the collection is about 19%.
# HT1080NT lethal = kills 2HG-producing HT-1080-NT fibrosarcoma cells. HT-1080-NT fibrosarcoma viability, CellTiter-Glo ATP luminescence, 48 h. Potency, µM (highest dose often 46.1 µM), without a hit: at the highest dose activity, negative = less viability, hits mostly cytotoxic. 360,000 tested, 1.6% active. AID 686970;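 note: NT is the 2HG producing partner of a matched IDH1 knockdown line; potency is the fitted concentration of half-maximal effect; 0% = DMSO-treated cells and -100% = media-only wells without cells; nearly all actives have a fitted effect of over 55% in size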
#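 750 cells/well, RPMI + 5% FBS; 2 h settle, compound pin-transfer, 48 h at 37 degrees C. CellTiter-Glo 10 min RT, luminescence. Normalized to DMSO and media-only wells.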
# TDP1 cell CPT = DT40-hTDP1 cell growth loss with CPT; chicken DT40 Tdp1-/-;hTDP1 cells + 20 nM CPT, ATP luminescence, 48 h; Potency, µM (top dose mostly 46.2 µM), for the others: top-dose activity change, negative = growth inhibition, hits mostly inhibitors; 420,000 tested, 12% active; note: potency is the fitted concentration of half-maximal effect; nearly all actives have a fitted effect of over 55% in size
#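 Cell growth measured by CellTiter-Glo luminescence after a minimum 48 h, 37 C compound exposure with 20 nM CPT in Tdp1-knockout DT40 cells stably expressing hTDP1, seeded 400/well; qHTS titration format.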
# IL-1B inflam inh = inhibitors of inflammasome signaling (IL-1 beta secretion) | THP-1 LPS/ATP IL-1B secretion, AlphaLISA, 16 h; stronger effect = lower value | activity change, % at 57.5 µM | 360,000 tested, 4.7% active | AID 743279; in the data active = activity change below about -50%; inconclusive = mostly about -30% to -49%
#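 THP-1 cells pretreated 1 hr with compounds (up to 57.5 uM final), then stimulated with LPS (250 ng/mL final) plus ATP (1.25 mM final); secreted IL-1B measured by AlphaLISA after 16 hr, decreased signal indicating inhibition.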
# TDP1 cell noCPT = qHTS for Inhibitors of human tyrosyl-DNA phosphodiesterase 1 (TDP1): qHTS in cells in absence of CPT. Potency, µM (titrated, usually from 46.2 µM), for the others: top-dose activity change, negative = growth inhibition, most hits filed as inhibitors. DT40 Tdp1-/- hTDP1 cells, no CPT, ATP luminescence, 48 h. 420,000 tested, 15% active; note: potency is the fitted concentration of half-maximal effect; nearly all actives have a fitted effect of over 55% in size
#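 Cells were dispensed at 400 per well, compounds added by pin tool, plates incubated ≥48 hr at 37 °C, then CellTiter-Glo added for 30 min at room temperature before luminescence reading. Line: DT40 Tdp1-/- complemented with hTDP1; camptothecin omitted.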
# HT1080 IDH1KD tx = toxicity to HT-1080 IDH1 knockdown cells (counter line); HT-1080 IDH1 knockdown viability, ATP luminescence, 48 h; 360,000 tested, 2% active; Potency, µM (doses to about 46.1 µM), for the others: top-dose activity, negative = toxicity, hits mostly cytotoxic;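 note: potency is the fitted concentration of half-maximal effect; 0% = DMSO wells and -100% = cell-free medium wells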
#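 % activity derives from luminescence (CellTiter-Glo), normalised to DMSO and no-cell wells. HT-1080-IDH1KD cells, 750/well, had 48 h compound exposure at 37 °C.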
# Numbers without * were called inactive; u = inconclusive; x = no result shown; [ ] = dose if it differs, or a comment. Unless noted, calls come from the whole dose curve; as a rule, active = well fitted curve in the direction sought with a large enough effect; inconclusive = small, poorly fitted or top-dose-only effect, or another doubt; inactive = no such curve, though single readings can be large; an effect the other way counts as inactive or inconclusive. Unless noted, % is set by controls: 0 for no effect and ±100 for the full control effect.
SMILES,HT1080NT lethal,TDP1 cell CPT,IL-1B inflam inh,TDP1 cell noCPT,HT1080 IDH1KD tx
COc1ccc(CNC(=O)CCC(=O)N2CC3CCCN3c3ccccc32)cc1 (centres undefined),x,12µM*,x,21µM*,x
Clc1ccc(OCc2nc(-c3ccccn3)n[nH]2)cc1,u,u,58,u,10µM*
CC(C)CNC(=O)c1ccc(-c2ccc(F)c(F)c2)c2ccoc12,-11%,u,-66*,18µM*,-8%
COc1ccc(CN2CCC2(C)C(=O)NCCNC(C)=O)c2ccccc12 (centres undefined),12%,8%,18,1%,8%
Cc1ccc(S(=O)(=O)c2nc(-c3ccccc3)oc2N2CCCCCC2)cc1,x,23µM*,x,21µM*,x
Cc1nn(-c2ccc(N3CCCCC3)nn2)c(C)c1CCC(=O)Nc1ccccc1F,10%,u,u,u,0%
O=C(Nc1cccc(F)c1)c1cc(S(=O)(=O)N2CCOCC2)ccc1N1CCCC1,-12%,5%,-30,-27%,-1%
Cc1ccc(NC(=O)N(Cc2ccco2)C(C)c2ccco2)cc1C (centres undefined),8%,u,-1,23µM*,0%
Oc1ccc(-c2cnns2)c(O)c1,-18%,4.1µM*,u,4.6µM*,-28%
CC1CCCC(NC(=O)c2nn(C)c3c2CS(=O)(=O)c2ccccc2-3)C1C (centres undefined),9%,u,6,9.2µM*,-1%
Cc1cc(Nc2ccc(C(C)C)cc2)nc(-n2nc(C)cc2C)n1,x,0.58µM*,x,0.82µM*,x
O=C1NC(=S)N(C(=O)c2ccc(F)cc2)/C1=C/c1ccccc1,-23%,23µM*,-16,13µM*,-28%
COc1ccc(OCC(O)CN2CCN(c3ccc(Cl)cc3)CC2)cc1 (centres undefined),5%,-24%,15,u,0%
Cc1cc2c(cc1C)N[C@]1(C[C@H]3CCCC(=O)N4CC[C@@H](C1)[C@@H]34)C(=NCc1ccccc1)N2,x,11µM*,x,11µM*,x
CCC(NC(=O)c1cc(COc2ccc(F)cc2Cl)on1)c1ccncc1 (centres undefined),-11%,23µM*,u,23µM*,u
CCCn1c(SCC(=O)NC2CCCCC2)nnc1-c1ccncc1,-6%,29µM*,30,-78%,1%
Cc1ccc(O)c(-c2[nH]ncc2C(=O)c2ccc(Cl)cc2)c1,-3%,-24%,-86*,-21%,-8%
CC1=CN(S(=O)(=O)c2ccc(C)cc2)C[C@@H]2[C@H]3CC[C@H](C3)[C@H]12,-2%,u,-17,u,-5%
Cc1ccnc(NCc2ccc(Cl)cc2)c1,u,u,-58*,u,u
COC(=O)c1cc(NC(=O)Nc2ccccc2)ccc1Cl,-3%,u,4,u,1%
Cc1csc2nc(COC(=O)CNC(=O)c3ccccc3)cc(=O)n12,x,0%,x,3%,x
O=C(C1CCCCC1)N1CCN(S(=O)(=O)c2cccc([N+](=O)[O-])c2)CC1,-3%,-23%,0,10%,3%
COc1cccc(C2(O)CC(C(F)(F)F)=NN2C(=O)c2ccccn2)c1 (centres undefined),7%,u,-13,-10%,-2%
O=S(=O)(c1cccc(-c2nc3ccccc3s2)c1)N1CCOCC1,-8%,u,-10,-18%,-7%
COc1ncc2nc(-c3cccs3)c(=O)n(C)c2n1,x,-28%,x,1%,x
SMILES,HT1080NT lethal,TDP1 cell CPT,IL-1B inflam inh,TDP1 cell noCPT,HT1080 IDH1KD tx
CCc1ccc(CNC(=O)C2CCN(S(=O)(=O)N3CCC4(CC3)OCCO4)CC2)cc1,3%,u,-17,-29%,10%
CCN1c2ccccc2NC2N=C(OC)C(c3ccccc3)C21 (centres undefined),11µM*,12µM*,43,13µM*,8.9µM*
CN1C=CC(=O)[C@@H](O)[C@H]1c1ccccc1Br,12%,12%,14,11%,12%
COc1ccc(-c2sc3cc(OC)ccc3c2-c2ccc(OCCN3CCCCC3)cc2)cc1,21µM*,4.6µM*,u,5.8µM*,16µM*
COCCN(C(=O)COC(=O)C(C)(C)Oc1ccc(Cl)cc1)c1c(N)n(Cc2ccccc2)c(=O)[nH]c1=O,1%[9.24 µM],-10%,0,-9%,-4%
CCOP(=O)(OCC)C(NC(=O)Nc1ccc(Cl)cc1)C(=O)N(CC)CC (centres undefined),-7%,-11%,-2,u,0%
COc1cc(-c2ccc(Cl)cn2)cc2c1OCCN(S(=O)(=O)C[C@]13CC[C@H](CC1=O)C3(C)C)C2,x,13%[9.04 µM],x,-6%,x

# Compound activity: PubChem BioAssay, National Center for Advancing Translational Sciences (NCATS)
